Assay outcomes: PubChem, several laboratories
A selection: hits, their analogues and other compounds. The true share with any hit is near 2.8%.
SENP7 inh: SENP7 protease inhibitors, primary screen, biochemical, luminescence, uHTS. inhibition, % at 5 µM. Sentrin-specific protease 7 (Homo sapiens), Q9BQF6. actives 1.5% (n = 330,000). recombinant SENP7, Z-RLRGG-aminoluciferin luminescence, 40 min;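 active = inhibition above about 50% at the single test dose, limit read from the data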
Target sequence (Q9BQF6 706-1050 limits assumed): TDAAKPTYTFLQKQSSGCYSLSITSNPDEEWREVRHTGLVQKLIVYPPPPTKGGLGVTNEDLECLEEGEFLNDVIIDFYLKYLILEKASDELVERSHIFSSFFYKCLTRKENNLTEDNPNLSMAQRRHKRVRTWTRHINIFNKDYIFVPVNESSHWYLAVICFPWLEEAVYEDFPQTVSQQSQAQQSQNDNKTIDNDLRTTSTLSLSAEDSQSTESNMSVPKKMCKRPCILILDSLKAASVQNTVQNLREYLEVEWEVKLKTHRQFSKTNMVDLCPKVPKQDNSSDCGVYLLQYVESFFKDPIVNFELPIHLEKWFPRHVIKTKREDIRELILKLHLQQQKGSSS
SENP8 block-1: SENP8 protease inhibitors, primary screen, biochemical, luminescence | Sentrin-specific protease 8 (Homo sapiens), Q96LD8 | purified SENP8, Z-RLRGG-aminoluciferin cleavage | inhibition, % at 10 µM | actives 1.2% (n = 330,000) | AID 2540, 2010; in the data active = inhibition above about 50%
Target sequence (Q96LD8 whole entry, looked up): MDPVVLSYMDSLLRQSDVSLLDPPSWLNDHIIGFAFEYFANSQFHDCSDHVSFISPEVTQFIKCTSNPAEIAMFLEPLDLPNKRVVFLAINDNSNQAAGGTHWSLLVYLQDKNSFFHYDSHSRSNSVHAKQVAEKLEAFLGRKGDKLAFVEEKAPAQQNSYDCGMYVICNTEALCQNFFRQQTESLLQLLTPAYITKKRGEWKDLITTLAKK
HSP90 inh: HSP90 inhibitors, primary screen, cell lysate, luminescence | inhibition, % at 5.6 µM | Rabbit reticulocyte lysate, luciferase refolding luminescence, 3 h | AID 1789, 2009 | actives 0.91% (n = 290,000) | Heat shock protein HSP 90 (rabbit reticulocyte lysate; luciferase refolding);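 active = inhibition above the screen-wide mean plus 3 SD, computed separately per campaign, cut at about 16% in these data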;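 also: inhibitors lower the luminescence because luciferase stays unfolded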
SENP8 block-2: human SENP8 protease inhibitors, primary screen, biochemical, fluorescence, Nedd8 protein substrate, uHTS | Sentrin-specific protease 8 (Homo sapiens), Q96LD8 | recombinant SENP8 | inhibition, % at 20 µM | actives 0.64% (n = 360,000); in the data active = inhibition mostly above about 40%, no sharp cut-off; inactive = mostly below about 27%
SENP6 inh: SENP6 protease inhibitors, primary screen, biochemical, luminescence, uHTS. Sentrin-specific protease 6 (Homo sapiens), Q9GZR1. actives 1.8% (n = 330,000). Recombinant SENP6 catalytic domain, aminoluciferin luminescence. inhibition, % at 10 µM;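 active = inhibition above about 50% at the single tested dose, limit read from the data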
SENP8 conf: human SENP8 protease inhibitors, confirmation, biochemical, Nedd8 protein substrate, single concentration; shares compounds with SENP8 block-2; purified SENP8, Nedd8-AMC/pro-Nedd8 cleavage fluorescence, 30 min; inhibition, % at 25 µM; actives 15% (n = 1,400); AID 624319, 2012; in the data active = inhibition mostly above about 39%, no sharp cut-off; inactive = mostly below about 34%
A number is an active result; - = inactive; . = no result given; ! = not active in a repeat.

SMILES	SENP7 inh	SENP8 block-1	HSP90 inh	SENP8 block-2	SENP6 inh	SENP8 conf
CCc1ccc(C(=O)NNc2ccccc2F)cc1	-	-	-	26	-	-
C(=N\NC(=Nc1ccccc1)c1ccccn1)/c1ccccn1	-	-	-	40	-	-
Cc1ccc(C)c(OCc2ccc(C(=O)Nc3ccc([N+](=O)[O-])cn3)o2)c1	-	-	.	-	-	.
Cc1cccc(OCCC(=O)Nc2c(C)n(C)n(-c3ccccc3)c2=O)c1	-	-	-	42	-	-
CN1CCN(C2CN(C3CCCCC3)S(=O)(=O)C2)CC1 (stereo not given)	.	.	.	-	.	.
COc1ccc2cc3cc(C(=O)NCCN4CCc5ccccc5C4)oc3nc2c1	-	-	-	-	-	.
CC(=O)Nc1ccc(NC(=O)CSc2nnc(-c3ccc4c(c3)OCO4)o2)cc1	-	-	.	-	-	.
O=C(COC(=O)c1cc(-c2ccncc2)nc2ccccc12)Nc1ccc2c(c1)OCO2	-	-	-	.	-	.
CC(=O)Nc1ccc(S(=O)(=O)N[C@@H](C)C(=O)OCc2cc([N+](=O)[O-])cc3c2OCOC3)cc1	-	-	-	45	-	-
COc1cc(O)cc(O)c1C(=O)/C=C/c1ccccc1	-	-	-	-	-	.
CS(=O)(=O)N1CCN(c2ccc([N+](=O)[O-])c(NCc3ccccc3)c2)CC1	-	-	-	45	-	-
CCn1cc(CN2CCCC(CO)(Cc3ccc(F)cc3)C2)c2ccccc21 (stereo not given)	-	-	-	-	-	.
Cc1cccc(NC(=O)CCOc2ccccc2)c1	-	-	-	40	-	-
CC(=O)NC(Cc1cccc(C)c1)C(=O)NC1CCN(C(=O)c2ccc([N+](=O)[O-])cc2)CC1 (stereo not given)	-	-	-	-	-	.
COC(=O)NNC(=S)Nc1cc(OC)ccc1OC	-	-	-	-	-	.
O=C1CN(C(=O)NCC(=O)N[C@@H](Cc2ccccc2)C(=O)O)c2ccccc2N1	-	-	-	46	-	-
CSc1nncc(/C(C)=N\Nc2ccccc2C)n1	-	-	-	54	-	-
CC1=CC2(O)OCCN(CCO)C2=CC1=O (stereo not given)	-	-	-	44	-	-
CN(C)c1ccc(NC(=S)c2ccc3ccccc3n2)cc1	-	-	-	42	-	-
CC(=O)c1c(C)[nH]c(C(=O)COC(=O)CCSc2ccccc2)c1C	-	-	-	-	-	.
CCn1c2ccc(C)cc2c2nnc(NN)nc21	-	-	-	69	-	-
COc1cccc(OC)c1C(=O)NCCc1ccccc1	-	-	.	-	-	.
CCOC(=O)C1=C(CN2CCSCC2)NC(=O)NC1c1cccc([N+](=O)[O-])c1 (stereo not given)	-	-	-	44	-	-
Cc1ccc(NC(=O)CSCC(=O)OC(C)C(=O)Nc2ccc(S(N)(=O)=O)cc2)c(C)c1 (stereo not given)	-	-	.	-	-	.
CC(=O)N(O)CCCCCNC(=O)CCC(=O)N(O)CCCCCNC(=O)CCC(=O)N(O)CCCCCN	-	-	-	50!	-	-
SMILES	SENP7 inh	SENP8 block-1	HSP90 inh	SENP8 block-2	SENP6 inh	SENP8 conf
CC(C)Nc1nc(NC(C)C)nc(N(C#N)C(C)C(=O)N(C)C)n1 (stereo not given)	.	.	-	.	.	.
N=C1C(c2nc3ccccc3c(=O)[nH]2)=C(O)CN1c1ccccc1	.	.	-	.	.	.
CCOC(=O)C1=C(c2ccccc2)N(C)C(=O)NC1c1ccc(OC(F)F)c(OC)c1 (stereo not given)	-	-	-	-	-	.
O=C(O/N=C1\CCS(=O)(=O)c2sccc21)c1ccc(F)cc1	-	-	-	-	-	.
CC1(C)Oc2ccc3ccc(=O)oc3c2/C(=C/Nc2ccc(O)cc2)C1=O	-	-	-	-	-	.
CC(=O)c1ccc(-n2nnnc2SCC(=O)N2CCc3ccccc3C2)cc1	.	.	-	61	.	79
N#Cc1cc2c(nc1SCC(N)=O)CCCCC2	-	-	-	-	-	.
CSc1cccc(NC(=S)N(CCCN2CCCC2)Cc2cccs2)c1	-	-	-	46	-	-
O=S1(=O)CC(N2CC=CC2)CN1C1CCCCC1 (stereo not given)	.	.	.	41	.	36
Cc1nn(-c2ccccc2)c(Cl)c1/C=N/O	-	-	-	-	-	.
CCCCCOc1ccc(C(=O)CCC(=O)Nc2ccc(NC(C)=O)cc2)cc1	-	-	-	-	-	.
O=C(Nc1ccccc1C(=O)O)c1ccccc1	-	-	-	-	-	.
O=C(c1cc(-c2ccccc2Cl)on1)N1CCN(C(=O)c2ccco2)CC1	-	-	-	43	-	-
O=C(O/N=C\c1ccc(N2CCCCC2)c([N+](=O)[O-])c1)c1cccc(Cl)c1	-	-	-	59	-	-
O=C(OCc1ccc(Cl)c(Cl)c1)c1cnccn1	-	-	-	45	-	-
N#C/C(=C\c1ccc(O)c([N+](=O)[O-])c1)c1nc2ccccc2s1	.	.	-	54	.	42
Cc1cccc(NC(=O)CSc2nnc(CNC(=O)c3cccs3)o2)c1C	-	-	-	-	-	.
O=C(c1ccco1)N1CCN(C(=O)C2CCCN(S(=O)(=O)Cc3ccccc3)C2)CC1 (stereo not given)	-	-	-	-	-	.
COc1cc(OC)c(NC(=O)[C@@H]2CCC(=O)N2C2OC(=O)c3c2ccc(OC)c3OC)cc1Cl (stereo not given in full)	-	-	-	51	-	-
O=C1CC(=Nc2ccc([N+](=O)[O-])cc2)NN1c1c(Cl)cc(Cl)cc1Cl	.	.	.	95	.	71
C[C@H](NC(=O)c1cc2cc(Cl)ccc2n1C)C(=O)N1CCC[C@H]1C(=O)O	-	-	-	-	-	.
COc1ccc(C=C2Cc3ccccc3C2=O)cc1	.	.	.	-	.	.
O=c1cc(CO)occ1OCc1cccc(F)c1	-	-	-	-	-	.
COc1ccc(CN2CCN(CCCc3ccccc3)C(CCO)C2)c(O)c1 (stereo not given)	-	-	-	-	-	.
COC/C=C/C1=CC2=CC(=O)C(C)(OC(=O)c3cnc4ccccc4n3)C(=O)C2=CN1CCOC (stereo not given)	-	-	.	54	-	47
CCS(=O)(=O)N1CCN(c2ccc([N+](=O)[O-])c(NC(C)c3ccccc3)c2)CC1 (stereo not given)	-	-	-	60	-	-
Cc1ccc(C(=O)O/N=C\c2ccc(N3CCCCC3)c([N+](=O)[O-])c2)cc1	-	-	-	48	-	-
